The text below walks through data of ChEMBL document CHEMBL1961873, “Compounds: GSK PKIS; Assays: Nanosyn kinase panel” (2012).

For assay [1], the target named is T1, Tyrosine-protein kinase receptor TYRO3 (Homo sapiens) (UniProt Q06418).
T1 sequence (whole entry): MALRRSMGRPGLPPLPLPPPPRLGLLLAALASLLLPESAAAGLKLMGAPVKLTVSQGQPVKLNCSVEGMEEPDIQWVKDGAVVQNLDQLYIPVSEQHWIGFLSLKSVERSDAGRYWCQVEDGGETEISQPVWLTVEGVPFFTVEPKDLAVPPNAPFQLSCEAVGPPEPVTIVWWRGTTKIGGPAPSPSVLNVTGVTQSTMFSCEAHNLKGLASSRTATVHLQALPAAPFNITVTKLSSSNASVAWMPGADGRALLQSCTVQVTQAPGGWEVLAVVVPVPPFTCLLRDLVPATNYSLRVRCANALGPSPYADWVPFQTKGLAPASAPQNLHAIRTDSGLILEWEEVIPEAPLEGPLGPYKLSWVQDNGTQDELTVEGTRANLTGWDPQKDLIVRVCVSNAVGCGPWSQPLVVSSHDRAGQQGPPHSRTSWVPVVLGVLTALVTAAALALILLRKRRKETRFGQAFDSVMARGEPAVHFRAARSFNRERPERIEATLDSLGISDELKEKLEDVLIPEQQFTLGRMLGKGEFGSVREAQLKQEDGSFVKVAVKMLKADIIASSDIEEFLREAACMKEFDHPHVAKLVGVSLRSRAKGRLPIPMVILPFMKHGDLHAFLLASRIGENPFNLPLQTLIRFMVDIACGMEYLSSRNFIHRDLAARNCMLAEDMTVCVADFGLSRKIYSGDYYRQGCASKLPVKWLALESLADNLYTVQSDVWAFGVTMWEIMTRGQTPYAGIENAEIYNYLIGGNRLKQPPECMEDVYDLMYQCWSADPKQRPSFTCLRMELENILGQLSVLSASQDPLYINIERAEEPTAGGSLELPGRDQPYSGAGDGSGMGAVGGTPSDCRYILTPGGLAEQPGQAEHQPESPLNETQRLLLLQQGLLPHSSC
The note with it: at 1 µM.

Assay [2] has as its target Tyrosine-protein kinase Yes (Homo sapiens) (UniProt P07947). The settings on record: at 0.1 µM.
For assay [3] the target is unchanged. The settings on record: at 1 µM.
Assay [4] concerns the target T2, Tyrosine-protein kinase ZAP-70 (Homo sapiens) (UniProt P43403).
T2 sequence (whole entry): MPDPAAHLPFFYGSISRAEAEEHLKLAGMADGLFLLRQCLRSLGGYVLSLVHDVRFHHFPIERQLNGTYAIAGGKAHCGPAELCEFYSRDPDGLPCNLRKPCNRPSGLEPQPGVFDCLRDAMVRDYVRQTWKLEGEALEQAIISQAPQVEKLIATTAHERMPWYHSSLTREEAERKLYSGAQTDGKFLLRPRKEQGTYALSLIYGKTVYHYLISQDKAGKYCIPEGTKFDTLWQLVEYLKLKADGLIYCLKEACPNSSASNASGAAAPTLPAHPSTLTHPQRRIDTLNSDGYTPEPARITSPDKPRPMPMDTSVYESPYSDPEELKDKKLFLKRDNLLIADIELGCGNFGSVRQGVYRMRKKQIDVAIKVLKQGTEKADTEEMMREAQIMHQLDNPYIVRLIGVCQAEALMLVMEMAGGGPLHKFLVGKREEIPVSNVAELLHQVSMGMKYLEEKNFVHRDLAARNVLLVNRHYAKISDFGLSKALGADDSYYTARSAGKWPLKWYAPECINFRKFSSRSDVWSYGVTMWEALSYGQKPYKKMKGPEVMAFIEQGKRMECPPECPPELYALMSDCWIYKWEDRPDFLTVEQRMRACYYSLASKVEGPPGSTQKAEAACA
The settings on record: at 0.1 µM.

For assay [5], the target named is T2, Tyrosine-protein kinase ZAP-70 (Homo sapiens). The settings on record: at 1 µM.
Assay [6] addresses Serine/threonine-protein kinase B-raf (Homo sapiens) (UniProt P15056). The settings on record: at 0.1 µM.
Assay [7] has the same target. The note with it: at 1 µM.
Assay [8] concerns Serine/threonine-protein kinase B-raf (Homo sapiens), P15056 [V600E]. The note with it: at 0.1 µM.
The test system is the same in assay [9]. The note with it: at 1 µM.
Assay [10] concerns the target RAF proto-oncogene serine/threonine-protein kinase (Homo sapiens) (UniProt P04049). The settings on record: at 0.1 µM.
Assay [11] shares this target. The settings on record: at 1 µM.
For assay [12], the target named is T3, Interleukin-1 receptor-associated kinase 4 (Homo sapiens) (UniProt Q9NWZ3).
T3 sequence (whole entry): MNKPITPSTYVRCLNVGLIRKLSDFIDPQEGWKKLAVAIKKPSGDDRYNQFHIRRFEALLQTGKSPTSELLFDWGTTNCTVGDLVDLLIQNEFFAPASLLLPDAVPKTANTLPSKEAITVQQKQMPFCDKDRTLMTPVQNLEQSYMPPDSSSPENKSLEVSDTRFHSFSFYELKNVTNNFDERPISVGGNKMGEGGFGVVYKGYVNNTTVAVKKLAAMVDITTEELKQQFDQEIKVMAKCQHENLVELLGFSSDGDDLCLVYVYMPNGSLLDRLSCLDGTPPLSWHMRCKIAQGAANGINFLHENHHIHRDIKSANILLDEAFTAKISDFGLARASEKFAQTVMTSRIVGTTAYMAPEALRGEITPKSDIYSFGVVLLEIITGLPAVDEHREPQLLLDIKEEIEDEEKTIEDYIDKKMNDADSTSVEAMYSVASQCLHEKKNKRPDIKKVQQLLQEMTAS
The settings on record: at 0.1 µM.

Assay [13] addresses T3, Interleukin-1 receptor-associated kinase 4 (Homo sapiens). The settings on record: at 1 µM.
The target in assay [14] is Leucine-rich repeat serine/threonine-protein kinase 2 (Homo sapiens) (UniProt Q5S007). The note with it: at 0.1 µM.
For assay [15] the target is unchanged. The note with it: at 1 µM.
Assay [16] concerns Leucine-rich repeat serine/threonine-protein kinase 2 (Homo sapiens), Q5S007 [G2019S]. The settings on record: at 0.1 µM.
Assay [17] has the same test system. The settings on record: at 1 µM.

“And” between values parts separate entries of the source, which are not always exact repeats. Identical values can stand only once.

Chain of RAF proto-oncogene serine/threonine-protein kinase (Homo sapiens) (P04049 whole entry): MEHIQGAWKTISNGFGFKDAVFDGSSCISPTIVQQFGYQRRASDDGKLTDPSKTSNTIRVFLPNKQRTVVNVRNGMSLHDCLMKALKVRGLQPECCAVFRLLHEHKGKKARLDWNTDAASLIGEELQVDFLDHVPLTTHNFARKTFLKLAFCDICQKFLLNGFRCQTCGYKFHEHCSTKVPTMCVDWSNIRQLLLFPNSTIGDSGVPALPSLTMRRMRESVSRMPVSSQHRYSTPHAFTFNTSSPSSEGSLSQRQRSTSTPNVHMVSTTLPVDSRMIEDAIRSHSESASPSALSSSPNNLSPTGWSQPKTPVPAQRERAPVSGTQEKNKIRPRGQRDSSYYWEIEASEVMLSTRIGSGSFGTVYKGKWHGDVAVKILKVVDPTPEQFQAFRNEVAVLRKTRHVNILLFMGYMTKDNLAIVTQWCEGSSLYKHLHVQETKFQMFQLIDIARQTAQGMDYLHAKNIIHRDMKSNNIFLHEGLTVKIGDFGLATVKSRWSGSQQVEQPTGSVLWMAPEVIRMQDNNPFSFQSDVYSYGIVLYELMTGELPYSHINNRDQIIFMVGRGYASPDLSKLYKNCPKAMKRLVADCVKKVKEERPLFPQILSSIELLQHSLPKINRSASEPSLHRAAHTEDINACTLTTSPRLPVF
Chain of Leucine-rich repeat serine/threonine-protein kinase 2 (Homo sapiens) (Q5S007 whole entry): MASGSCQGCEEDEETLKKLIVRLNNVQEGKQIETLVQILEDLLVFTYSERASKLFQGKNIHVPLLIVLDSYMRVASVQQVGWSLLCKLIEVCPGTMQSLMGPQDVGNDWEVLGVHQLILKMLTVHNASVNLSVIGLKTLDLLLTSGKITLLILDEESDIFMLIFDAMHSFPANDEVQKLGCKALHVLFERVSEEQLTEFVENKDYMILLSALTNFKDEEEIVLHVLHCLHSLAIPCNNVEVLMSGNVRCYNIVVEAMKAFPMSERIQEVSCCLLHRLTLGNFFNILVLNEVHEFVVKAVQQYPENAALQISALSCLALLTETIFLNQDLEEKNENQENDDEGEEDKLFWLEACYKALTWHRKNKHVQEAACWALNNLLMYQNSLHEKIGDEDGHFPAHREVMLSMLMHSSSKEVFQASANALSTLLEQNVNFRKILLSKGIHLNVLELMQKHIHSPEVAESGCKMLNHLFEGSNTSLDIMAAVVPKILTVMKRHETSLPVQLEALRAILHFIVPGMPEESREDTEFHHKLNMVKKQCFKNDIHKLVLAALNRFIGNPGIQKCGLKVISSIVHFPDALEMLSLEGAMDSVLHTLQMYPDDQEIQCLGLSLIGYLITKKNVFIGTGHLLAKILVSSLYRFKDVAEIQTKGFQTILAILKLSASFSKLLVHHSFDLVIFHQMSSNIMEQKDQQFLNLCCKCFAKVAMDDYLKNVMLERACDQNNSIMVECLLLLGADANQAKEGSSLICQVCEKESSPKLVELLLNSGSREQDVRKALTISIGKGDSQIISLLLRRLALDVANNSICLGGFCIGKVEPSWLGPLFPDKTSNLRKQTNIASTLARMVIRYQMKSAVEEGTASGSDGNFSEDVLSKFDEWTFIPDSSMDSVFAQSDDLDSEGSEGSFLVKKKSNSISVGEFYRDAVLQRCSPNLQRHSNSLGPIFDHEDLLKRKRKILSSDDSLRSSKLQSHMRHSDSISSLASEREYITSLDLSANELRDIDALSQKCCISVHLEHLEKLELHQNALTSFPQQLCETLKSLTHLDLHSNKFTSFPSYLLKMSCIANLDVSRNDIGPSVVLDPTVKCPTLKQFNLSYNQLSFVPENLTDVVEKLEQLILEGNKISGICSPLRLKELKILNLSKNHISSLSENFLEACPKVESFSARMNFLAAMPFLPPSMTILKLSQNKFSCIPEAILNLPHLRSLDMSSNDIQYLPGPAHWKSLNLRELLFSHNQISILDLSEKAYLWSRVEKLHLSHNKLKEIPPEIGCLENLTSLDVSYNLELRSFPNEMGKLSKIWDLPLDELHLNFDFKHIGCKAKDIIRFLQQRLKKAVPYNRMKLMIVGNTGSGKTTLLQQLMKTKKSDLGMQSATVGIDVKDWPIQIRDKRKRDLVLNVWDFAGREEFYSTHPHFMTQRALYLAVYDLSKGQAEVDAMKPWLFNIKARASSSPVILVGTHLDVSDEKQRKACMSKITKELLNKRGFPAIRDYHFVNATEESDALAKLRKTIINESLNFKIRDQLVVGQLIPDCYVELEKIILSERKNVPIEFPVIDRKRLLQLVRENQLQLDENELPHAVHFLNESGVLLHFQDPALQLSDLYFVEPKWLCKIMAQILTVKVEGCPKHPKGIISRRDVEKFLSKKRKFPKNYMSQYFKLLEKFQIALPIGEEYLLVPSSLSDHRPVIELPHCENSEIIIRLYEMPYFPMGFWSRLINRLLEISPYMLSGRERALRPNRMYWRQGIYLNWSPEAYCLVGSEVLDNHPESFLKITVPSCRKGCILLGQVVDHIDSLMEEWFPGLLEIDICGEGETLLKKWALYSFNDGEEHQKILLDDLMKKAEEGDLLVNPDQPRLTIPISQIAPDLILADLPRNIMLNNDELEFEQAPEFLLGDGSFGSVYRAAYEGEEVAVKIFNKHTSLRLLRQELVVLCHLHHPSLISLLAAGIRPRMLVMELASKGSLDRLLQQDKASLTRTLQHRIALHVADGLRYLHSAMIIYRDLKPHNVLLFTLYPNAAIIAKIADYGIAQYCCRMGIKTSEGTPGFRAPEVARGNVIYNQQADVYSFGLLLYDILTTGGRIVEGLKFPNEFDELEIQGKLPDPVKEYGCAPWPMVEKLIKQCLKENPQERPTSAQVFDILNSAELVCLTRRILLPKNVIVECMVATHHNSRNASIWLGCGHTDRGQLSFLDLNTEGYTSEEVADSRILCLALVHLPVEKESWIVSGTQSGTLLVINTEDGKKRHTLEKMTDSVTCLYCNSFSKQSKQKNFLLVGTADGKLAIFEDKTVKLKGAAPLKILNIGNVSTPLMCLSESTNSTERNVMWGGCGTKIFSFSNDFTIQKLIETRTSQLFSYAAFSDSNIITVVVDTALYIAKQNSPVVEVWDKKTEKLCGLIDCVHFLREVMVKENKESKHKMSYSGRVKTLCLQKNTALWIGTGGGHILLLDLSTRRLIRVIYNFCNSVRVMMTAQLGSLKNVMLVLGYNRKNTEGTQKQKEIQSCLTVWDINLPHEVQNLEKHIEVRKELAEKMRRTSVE
Chain of Serine/threonine-protein kinase B-raf (Homo sapiens) (P15056 whole entry): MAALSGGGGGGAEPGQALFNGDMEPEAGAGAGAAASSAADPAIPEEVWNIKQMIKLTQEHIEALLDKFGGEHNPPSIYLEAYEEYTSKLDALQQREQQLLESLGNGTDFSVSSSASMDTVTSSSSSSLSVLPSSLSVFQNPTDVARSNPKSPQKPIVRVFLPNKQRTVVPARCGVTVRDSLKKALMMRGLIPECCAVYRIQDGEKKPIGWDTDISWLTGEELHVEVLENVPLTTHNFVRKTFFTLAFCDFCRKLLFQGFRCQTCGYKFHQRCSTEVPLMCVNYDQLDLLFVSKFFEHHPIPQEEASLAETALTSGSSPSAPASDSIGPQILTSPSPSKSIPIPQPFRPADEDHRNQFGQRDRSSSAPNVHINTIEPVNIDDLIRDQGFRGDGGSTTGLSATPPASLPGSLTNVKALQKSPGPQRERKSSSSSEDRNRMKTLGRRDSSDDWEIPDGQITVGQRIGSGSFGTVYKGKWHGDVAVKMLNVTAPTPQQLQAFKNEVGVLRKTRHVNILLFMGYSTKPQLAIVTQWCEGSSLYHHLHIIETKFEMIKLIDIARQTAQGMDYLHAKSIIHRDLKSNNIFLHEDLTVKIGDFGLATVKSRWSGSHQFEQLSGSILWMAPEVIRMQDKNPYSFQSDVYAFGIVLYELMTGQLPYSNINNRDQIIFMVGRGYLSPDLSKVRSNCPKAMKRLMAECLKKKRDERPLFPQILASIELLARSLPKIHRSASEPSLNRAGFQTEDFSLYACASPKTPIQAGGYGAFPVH
Chain of Tyrosine-protein kinase Yes (Homo sapiens) (P07947 2-543 limits assumed): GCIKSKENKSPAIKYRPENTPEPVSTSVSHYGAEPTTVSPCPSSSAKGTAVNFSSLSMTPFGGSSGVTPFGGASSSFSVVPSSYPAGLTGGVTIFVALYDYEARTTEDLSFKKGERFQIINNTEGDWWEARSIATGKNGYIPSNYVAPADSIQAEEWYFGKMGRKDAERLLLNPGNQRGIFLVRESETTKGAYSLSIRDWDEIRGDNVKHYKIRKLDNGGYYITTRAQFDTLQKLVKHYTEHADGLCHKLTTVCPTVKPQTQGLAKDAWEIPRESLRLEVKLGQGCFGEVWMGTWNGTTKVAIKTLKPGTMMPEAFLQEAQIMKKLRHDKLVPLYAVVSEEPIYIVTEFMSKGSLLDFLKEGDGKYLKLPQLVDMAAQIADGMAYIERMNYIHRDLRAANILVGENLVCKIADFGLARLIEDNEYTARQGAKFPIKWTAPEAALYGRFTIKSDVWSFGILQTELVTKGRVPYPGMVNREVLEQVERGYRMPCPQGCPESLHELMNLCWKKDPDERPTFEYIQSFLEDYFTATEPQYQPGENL
Chain of Leucine-rich repeat serine/threonine-protein kinase 2 (Homo sapiens), Q5S007 [G2019S] (Q5S007 whole entry G2019S): as the sequence (Q5S007 whole entry) above, with G2019S counted along it
Chain of Serine/threonine-protein kinase B-raf (Homo sapiens), P15056 [V600E] (P15056 whole entry V600E): as the sequence (P15056 whole entry) above, with V600E counted along it

`COc1ccccc1-c1cc(/C=C2\C(=O)Nc3ncc(Br)cc32)cc(Br)c1O`: the inhibition in [1] is 3.41%; in assay [2] it was -0.07%; in assay [3] it was 12.9%; in assay [4], 2.43%; in assay [5] it was 6.67%; in assay [6], 6.58%. The inhibition was 10.5% in assay [7]; 7.25% in assay [8]; 8.04% in assay [9]; -0.19% in assay [10]; -9.49% in [11]; 2.4% in assay [12]. Besides, the inhibition in [13] was determined as 1.85%; in assay [14] it was 7.41%; in [15], 17.6%; in assay [16] it was 13.5%; in [17], 55.3%.
For `c1cnn2ncc(-c3ccnc(NCCCN4CCOCC4)n3)c2c1`, the inhibition came to 2.64% in assay [1]; 2.68% in [2]; 0.1% in assay [3]; 2.13% in assay [4]; 2.9% in assay [5]; 5.35% in [6]. Besides, the inhibition in assay [7] was 7.07%; in [8], 5.41%; in assay [9], 5.03%; in [10] it was 2.81%; in [11], -5.16%; in assay [12], 2.04%. Moreover, the inhibition in assay [13] is 1.39%; in [14], 1.69%; in assay [15], 1.57%; in [16] it was 2.1%; in assay [17], 5.03%.
Regarding `N#Cc1ccc2c(-c3ccnc(NC4CC4)n3)c(-c3ccc(F)cc3)nn2c1`, the inhibition is 0.69% in assay [1]; 2.22% in assay [2]; 3.79% in [3]; -2.8% in assay [4]; 1.15% in [5]; 2.6% in [6]. The inhibition was 5.81% in [7]; 2.7% in assay [8]; 4.72% in assay [9]; -0.7% in assay [10]; -2.54% in assay [11]; 0.03% in assay [12]. For the same molecule, the inhibition is -0.5% in assay [13]; 2.1% in assay [14]; -2.22% in assay [15]; 1.24% in assay [16]; -0.08% in assay [17].
With `COc1ccc(Nc2ncc(-c3ccccc3)o2)cc1OC`, the inhibition in assay [1] was 4.23%; in [2], 7%; in [3] it was 35.7%; in assay [4], 1.28%; in [5] it was 1.27%; in [6] it was -1.46%. Also, the inhibition was 1.35% in [7]; 0.52% in assay [8]; 2.34% in [9]; -0.64% in assay [10]; 3.96% in [11]; 2.27% in [12]. Also, the inhibition in assay [13] stood at 2.28%; in assay [14], 1.05%; in assay [15], 13.2%; in [16], 3.5%; in assay [17], 22.9%.
On to `Nc1ncnc2occ(-c3ccc(NC(=O)Nc4cc(C(F)(F)F)ccc4F)cc3)c12`, for which the inhibition in assay [1] is 35.9% and 19%; in assay [2] it was 6.63% and 1.99%; in [3], 32.5% and 23.6%; in assay [4], 1.41% and -6.7%; in assay [5], 3.15% and -0.06%; in [6], 2.87% and -2.08%. The inhibition is 7.26% and 0.64% in [7]; 2.85% and -0.81% in assay [8]; 11.3% and 5.32% in assay [9]; -9.78% and -3.09% in [10]; -6.08% and -5.86% in assay [11]; -1.81% and -1.2% in [12]. The inhibition was 1.77% and -0.37% in assay [13]; 13.6% and 6.55% in [14]; 18.1% and 19.4% in assay [15]; 8.38% and 6.37% in assay [16]; 35.4% and 28.6% in assay [17].
Take `COC(=O)Nc1nc2cc(Oc3ccc(NC(=O)Nc4ccccc4)cc3)ccc2[nH]1`: the inhibition stood at 4.81% in [1]; 0.64% in [2]; 4.69% in assay [3]; 0.7% in [4]; 1.28% in assay [5]; 4.74% in assay [6]. The inhibition was 4.26% in assay [7]; 5.49% in [8]; 5% in [9]; -5.27% in [10]; 17.3% in [11]; 2.38% in assay [12]. Further, the inhibition in assay [13] was determined as 0.86%; in [14], 3.5%; in assay [15] it was 6.86%; in [16], 3.61%; in assay [17] it was 4.1%.
As for `CC1=C(C(=O)Nc2ccc3[nH]nc(C)c3c2)C(c2ccc(C(F)(F)F)cc2)CC(=O)N1` (stereo unspecified), the inhibition in assay [1] came to 2.61%; in assay [2], 2.7%; in assay [3], 11.8%; in assay [4], 0.65%; in [5], 2.13%; in [6] it was 6.25%. Also, the inhibition is 38.8% in assay [7]; 5.77% in assay [8]; 37.9% in assay [9]; 3.79% in assay [10]; -1.39% in assay [11]; -3.01% in assay [12]. Further, the inhibition in assay [13] is 1.5%; in [14] it was 5.54%; in [15], 21.3%; in assay [16], 9.85%; in assay [17], 49.5%.
With `Fc1cccc(COc2ccc(Nc3ncncc3C#Cc3ccccc3)cc2Cl)c1`, the inhibition came out at 9.44% in assay [1]; 4.11% in [2]; 3.65% in assay [3]; 2.29% in assay [4]; 1.11% in assay [5]; 6.77% in assay [6]. Further, the inhibition in [7] is 4.45%; in assay [8], 6.66%; in assay [9] it was 5.53%; in assay [10], -0.3%; in assay [11], 5.17%; in assay [12] it was 0.71%. In addition, the inhibition worked out at 2.43% in [13]; 3.65% in assay [14]; 7.01% in assay [15]; 4.05% in [16]; 6.17% in [17].
